Records with an inconclusive call do not appear. The source made the active and inactive calls. Calls come from the whole dose curve; as a rule, active = well fitted inhibition curve with a large enough effect; inconclusive = small, poorly fitted or top-dose-only effect; inactive = no such curve, though single readings can be large or run the other way.
Test: Counterscreen Assay for Inhibitors of the ERK Signaling Pathway using a Homogeneous Screening Assay
Source text: qHTS Assay for Inhibitors of the ERK Signaling Pathway using a Homogeneous Screening Assay
NIH Chemical Genomics Center [NCGC]
NIH Molecular Libraries Screening Centers Network [MLSCN]
Assay Submitter (PI): Dr. Wei Zheng, NCGC/NIH
The Ras/extracellular-signal-regulated kinase (ERK) mitogen activated protein (MAP) kinase signaling pathway (ERK1/2 cascade) plays is a key role in transmitting signals from the cell surface to the nucleus (Nishida and Gotoh 1993; Chang and Karin, 2001). The cascade is initiated by the small G-protein Ras, which recruits Raf […], where activation occurs. Alternatively, this pathway can be activated by elevating intracellular cAMP.
Activation of the ERK pathway is essential in increased cell division and cell survival. Sustained and constitutive activation of the ERK pathway, however, has been linked to uncontrolled cell proliferation, increased cell survival, and tumor progression. Thus, the ERK has been as an attractive target for cancer chemotherapy in the past few years (Sebolt-Leopold and Herrera, 2004). […]
Biotinylated rabbit IgG was used to perform a counter-screen in the context of an AlphaScreen assay kit provided by PerkinElmer. […] AC50 values were determined from concentration-response data modeled with the standard Hill equation. […]
(10) Detect the assay plate in an EnVision plate reader (PerkinElmer) using the AlphaScreen detection mode. […]

| SMILES | outcome |
| --- | --- |
| CCN1C(=O)NC(=O)/C(=C/c2cc(C)n(-c3sc(C)c(C)c3C#N)c2C)C1=O | inactive |
| O=C1NC(=O)C(=Cc2ccccc2Oc2ccc(F)cc2)C(=O)N1 | inactive |
